Out of some 310,000 compounds screened, about 14,000 (4.5%) showed an effect of 50% or more. Effects have a minus sign here. The entries come from a sample that favours strong results as a whole.
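Further: peak tail current of the secondary pulse compared with the same well before compound.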

For this test, the target named is human ether-à-go-go-related gene (hERG) potassium channel (human, UniProt Q12809). The test can be described thus: primary screen, population patch clamp on CHO cells stably expressing hERG; higher = less effect of the substance.
Sequence of human ether-à-go-go-related gene (hERG) potassium channel (Q12809 whole entry, looked up): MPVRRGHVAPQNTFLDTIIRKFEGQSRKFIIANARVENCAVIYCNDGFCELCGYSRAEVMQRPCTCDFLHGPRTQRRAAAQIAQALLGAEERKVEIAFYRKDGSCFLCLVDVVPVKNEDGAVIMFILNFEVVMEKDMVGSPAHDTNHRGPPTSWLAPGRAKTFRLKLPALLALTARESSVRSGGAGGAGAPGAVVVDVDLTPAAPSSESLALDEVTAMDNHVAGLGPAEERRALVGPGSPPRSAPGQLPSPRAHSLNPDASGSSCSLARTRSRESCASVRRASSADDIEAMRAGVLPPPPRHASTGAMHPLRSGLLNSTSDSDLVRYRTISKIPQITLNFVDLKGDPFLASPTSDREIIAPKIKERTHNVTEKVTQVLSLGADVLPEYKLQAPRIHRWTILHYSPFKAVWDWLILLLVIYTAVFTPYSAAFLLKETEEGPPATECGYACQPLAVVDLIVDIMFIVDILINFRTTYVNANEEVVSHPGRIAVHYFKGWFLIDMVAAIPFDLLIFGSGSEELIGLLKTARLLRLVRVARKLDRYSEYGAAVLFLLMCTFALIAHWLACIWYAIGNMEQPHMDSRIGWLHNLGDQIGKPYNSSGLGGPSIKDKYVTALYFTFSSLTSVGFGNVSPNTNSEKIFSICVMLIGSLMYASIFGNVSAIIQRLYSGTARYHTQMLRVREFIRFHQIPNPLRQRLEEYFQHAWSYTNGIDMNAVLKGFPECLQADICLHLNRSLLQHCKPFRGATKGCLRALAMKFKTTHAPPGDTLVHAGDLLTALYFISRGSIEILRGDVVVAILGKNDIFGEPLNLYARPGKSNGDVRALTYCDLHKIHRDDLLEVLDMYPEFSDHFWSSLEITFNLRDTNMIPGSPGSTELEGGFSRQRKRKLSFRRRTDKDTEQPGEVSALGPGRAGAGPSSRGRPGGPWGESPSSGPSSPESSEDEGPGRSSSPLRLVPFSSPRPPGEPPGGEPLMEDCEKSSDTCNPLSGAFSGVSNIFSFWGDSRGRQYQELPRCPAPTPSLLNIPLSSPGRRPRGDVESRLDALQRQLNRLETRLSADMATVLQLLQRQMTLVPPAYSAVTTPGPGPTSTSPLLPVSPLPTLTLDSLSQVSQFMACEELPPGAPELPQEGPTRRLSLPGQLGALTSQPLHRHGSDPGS
Take `OCC1CCCN(c2nc(CN3CCCCC3)nc3scc(-c4ccccc4)c23)C1` (centres unmarked): the “hERG current change (%, negative = inhibition) at 10uM” value is on record as -63.7%.
Turning to `COc1ccccc1CC(=O)N1CCN(c2ccc(F)cc2)CC1`, the “hERG current change (%, negative = inhibition) at 10uM” value was -11.1%.
Consider `CCN1CCN(C(=O)CCc2nnc(CCCCc3ccccc3)o2)[C@@H](C)C1=O`, for which the “hERG current change (%, negative = inhibition) at 10uM” value is listed as 16.5%.
For `CC(NC(=O)Cn1cc(C(=O)C2CC2)c2ccccc21)c1ccccc1` (centres unmarked), the “hERG current change (%, negative = inhibition) at 10uM” value is given as 4.74%.
For the compound `CC1CC(C)CN(S(=O)(=O)c2ccc(Oc3ccc([N+](=O)[O-])cc3)cc2)C1` (centres unmarked), the “hERG current change (%, negative = inhibition) at 10uM” value came to -9.72%.
In the case of `CCCCCSc1cc(OC)c(CCN)cc1OC.O=C(O)/C=C\C(=O)O`, the “hERG current change (%, negative = inhibition) at 10uM” value was -35.9%.
For the compound `COc1cc(S(=O)(=O)N2CCCCC2)ccc1NC(=O)c1ccccc1Cl`, the “hERG current change (%, negative = inhibition) at 10uM” value was -24.6%.
Consider `CCOC(=O)C1CCCN(C2CC(=O)N(c3ccc(C(C)C)cc3)C2=O)C1` (centres unmarked), for which the “hERG current change (%, negative = inhibition) at 10uM” value is reported as -10%.
To `COc1ccc(/C=N/n2c(=O)[nH]c3c([nH]c4ccc(Br)cc43)c2=O)cc1CN1CCOCC1` belongs 5.45%; to `CCOC(=O)CSc1nnc([C@H](Cc2ccccc2)NC(=O)OC(C)(C)C)o1`, -14.3%; to `CCOC(=O)Nc1nc(-c2ccc(Cl)cc2Cl)cs1`, 11.7%.
`COc1ccc(C2=Nn3c([n+](C)c4ccccc43)SC2)cc1.[Br-]`: the “hERG current change (%, negative = inhibition) at 10uM” value is recorded as -44.2%.
To `Cc1cc(C)n2cc(CSc3ccc(Br)cc3)nc2n1` belongs -63.8%.
As to `Cc1ccc(NC(=O)NCc2ccc3c(c2)OCO3)cc1`, the “hERG current change (%, negative = inhibition) at 10uM” value was 5.69%.
In the case of `CCC(C)[C@H](N)c1nnc(SCC(=O)c2ccc(Cl)cc2)o1` (some centres unmarked) it was -52.5%; in that of `CCOc1ccc(/C=C2/C(=O)NC(=O)N(CCc3ccc(F)cc3)C2=O)cc1`, 8.76%; in that of `COc1ccc(Nc2nc(N)nc(COc3ccc(OC)cc3)n2)cc1`, 4.75%.
As for `Cc1nc(N2CCN(C(=O)c3ccco3)CC2)c2oc3ccccc3c2n1.Cl`, the “hERG current change (%, negative = inhibition) at 10uM” value is given as -54.8%.
Regarding `O=C(CN1C(=O)S/C(=C\c2cccs2)C1=O)Nc1ccc(O)cc1C(=O)O`, the “hERG current change (%, negative = inhibition) at 10uM” value stood at 8.88%.
Turning to `O=C(CSc1nc2cc(Cl)ccc2s1)Nc1cccc(S(=O)(=O)N2CCOCC2)c1`, the “hERG current change (%, negative = inhibition) at 10uM” value is listed as -10.7%.
Regarding `O=C(NNC(=O)c1nn(-c2ccc(F)cc2)ccc1=O)c1ccccc1Cl`, the “hERG current change (%, negative = inhibition) at 10uM” value came to -5%.
Take `Fc1cccc(Nc2ncnc3c2cnn3-c2ccccc2)c1`: the “hERG current change (%, negative = inhibition) at 10uM” value worked out at 12.1%.
`CCN1CCN(C(=O)/C(=C/c2cccs2)NC(=O)c2ccc(C)c(C)c2)CC1`: the “hERG current change (%, negative = inhibition) at 10uM” value was -75.6%.
On to `COc1cccc(CNC(=O)CCC2CCCN(c3cc(C)nc(N)n3)C2)c1` (centres unmarked), for which the “hERG current change (%, negative = inhibition) at 10uM” value is on record as -63.5%.
For the compound `CCCCSCCCNC(=O)CCCN1C(=O)c2ccccc2Sc2ncccc21`, the “hERG current change (%, negative = inhibition) at 10uM” value was -27.6%.
For the compound `O=C(N/N=C1\CCCc2ccccc21)c1ccc([N+](=O)[O-])cc1Cl`, the “hERG current change (%, negative = inhibition) at 10uM” value worked out at -3.01%.
`CN1C(C(=O)NCc2cccc(C(F)(F)F)c2)CC2Cn3c(nc4cc(Cl)c(Cl)cc43)C21` (centres unmarked): the “hERG current change (%, negative = inhibition) at 10uM” value is on record as -73.6%.
To `Cc1ccc2oc(=O)c3cc(C(=O)NCCCN4CCCCCC4)sc3c2c1` belongs -40.2%; to `CCOC(=O)C1(CCCc2ccccc2)CCN(C(=O)CSC)CC1`, -24.1%.
As for `CCCn1c(=O)c(Cc2ccccc2)c(O)c2ccccc21`, the “hERG current change (%, negative = inhibition) at 10uM” value came to 1.06%.
For the compound `Cc1ccc(S(=O)(=O)N2CCN(CC(=O)N/N=C/C=C/c3ccccc3)CC2)cc1`, the “hERG current change (%, negative = inhibition) at 10uM” value is -73.8%.
To `CCC1C(=O)N=C(SCC(=O)Nc2ccc(C)cc2)N(c2ccccc2)C1=O` (centres unmarked) belongs 19.4%.
Turning to `Cc1ccsc1C(=O)NC1CCCN(Cc2ccc(Cl)cc2)C1` (centres unmarked), the “hERG current change (%, negative = inhibition) at 10uM” value is recorded as -56.2%.
On to `Brc1ccc(-c2ccccc2)cc1`, for which the “hERG current change (%, negative = inhibition) at 10uM” value was 0.132%.
Consider `Cc1ccc(CN2CC(C(=O)OCc3ccccc3Cl)CC2=O)cc1` (centres unmarked), for which the “hERG current change (%, negative = inhibition) at 10uM” value worked out at 0.354%.
In the case of `C/C(=N\Nc1ccccc1Cl)c1ccc(-n2ccnc2)cc1` it was -7.1%; in that of `COC(=O)C1=C(c2ccc3ccccc3c2)C[C@@H]2CC[C@H]1N2C(=O)NCCCOC(C)C`, -7.68%; in that of `O=C1[C@H]2[C@H](C=CC[C@H]2C(=O)N2CCOCC2)CCN1Cc1ccc(Cl)c(Cl)c1`, -3.89%.
For the compound `S=C(NCCc1ccccc1)N1CCCC1`, the “hERG current change (%, negative = inhibition) at 10uM” value came out at 9.47%.
As to `COc1ccc(-c2nn(-c3ccccc3)cc2/C=C2/SC(=S)N(Cc3ccco3)C2=O)c(C)c1`, the “hERG current change (%, negative = inhibition) at 10uM” value is reported as 8.73%.
In the case of `CC1CCN(CC(=O)Nc2ccccc2-c2ccccc2)CC1` it was -25.1%.
With `O=C(c1ccc2nc[nH]c2c1)N1CCN(c2ncc(C(F)(F)F)cc2Cl)CC1`, the “hERG current change (%, negative = inhibition) at 10uM” value was -53.6%.
Consider `C=CCn1c(SCn2nnc3ccccc3c2=O)nnc1C1CCCCC1`, for which the “hERG current change (%, negative = inhibition) at 10uM” value was -14.1%.
For the compound `CC(CCc1ccc(O)cc1)N(C)CCc1ccccc1` (centres unmarked), the “hERG current change (%, negative = inhibition) at 10uM” value is given as -62.2%.

For the origin of these results see paper PMC4336329 (PLoS ONE, 2015).
